Out of some 360,000 compounds screened, about 340 (0.094%) were called active. No stated cut-off is given here; in the data, active means inhibition above about 40%; inconclusive means no clear call, values can overlap the other calls; inactive means below that. Many of the other results were omitted from the sample, so actives are more common in it than they were.
System: 7,8-diaminopelargonic acid synthase BioA (Mycobacterium tuberculosis)
Experiment: M. tuberculosis BioA enzyme inhibitors, primary screen, biochemical, plate reader, single point, HTS (AID 602481)
Details: purified M. tuberculosis BioA enzyme, at 9.99 µM, hits give high values

SMILES | inhibition
Cc1ccc(Cn2c(C)c3cnn(CC(=O)NCc4ccccn4)c(=O)c3c2C)cc1 | 8.47% (inactive)
CCC(=O)Nc1ccc2c(c1)C(=O)N(C)[C@@H]1CC[C@H](CC(=O)NCc3ccccc3)O[C@H]1CO2 | -0.647% (inactive)
C[C@@H]1CCCCO[C@H](CN(C)S(=O)(=O)c2cn(C)cn2)[C@@H](C)CN([C@@H](C)CO)C(=O)c2cc(NC(=O)CCC(F)(F)F)ccc2O1 | -0.672% (inactive)
C/C=C/c1cnc2c(c1)C(=O)N([C@H](C)CO)C[C@@H](C)[C@H](CN(C)Cc1cccc(C(=O)O)c1)O2 | 0.203% (inactive)
C[C@@H]1CN([C@@H](C)CO)C(=O)Cc2cc(NC(=O)C3CCCCC3)ccc2O[C@H]1CN(C)C(=O)Nc1ccccc1 | 0.073% (inactive)
CO[C@@H]1CN(C)C(=O)c2cc(NC(=O)c3cnccn3)ccc2OC[C@@H](C)N(C(=O)C2CC2)C[C@@H]1C | 9.9% (inactive)
CC(C)(C)S(=O)N1Cc2cc(C(=O)O)nc(-c3cccc(-c4cc5ccccc5o4)c3)c2[C@@H]1CCO (stereo partly drawn) | -0.446% (inactive)
Cc1noc(C)c1NC(=O)Nc1ccc2c(c1)CC(=O)N([C@@H](C)CO)C[C@H](C)[C@H](CN(C)S(=O)(=O)c1c(C)noc1C)O2 | 1.52% (inactive)
CN(C)CC(=O)N1CCCCN2[C@@H](CO)[C@H](c3ccc(-c4cccnc4)cc3)[C@@H]2C1 | 0.035% (inactive)
COCCN(C[C@H]1[C@H](c2ccccc2)[C@@H](CO)N1C(C)=O)C(=O)c1cccnc1 | 4.64% (inactive)
C=CCn1c(SCC(=O)NCCCO)nc2sc3c(c2c1=O)CCC3 | 2.06% (inactive)
CN(C)CC(=O)Nc1ccc2c(c1)[C@H]1C[C@@H](CC(=O)NCc3ccc(Cl)cc3)O[C@@H](CO)[C@H]1O2 | 0.123% (inactive)
C[C@@H]1CN([C@H](C)CO)C(=O)c2cc(-c3ccccc3)cnc2O[C@H]1CN(C)C(=O)Nc1ccccc1 | 4.24% (inactive)
C[C@H](CO)N1C[C@H](C)[C@@H](CN(C)S(=O)(=O)c2cn(C)cn2)Oc2c(NC(=O)C3CC3)cccc2C1=O | -1.33% (inactive)
Cc1noc(C)c1NC(=O)N(C)C[C@H]1Oc2ccc(NC(=O)Nc3ccc(C(F)(F)F)cc3)cc2CC(=O)N([C@@H](C)CO)C[C@@H]1C | -2.44% (inactive)
C[C@H](CO)N1C[C@H](C)[C@@H](CN(C)C(=O)Cc2cccnc2)Oc2ncc(-c3ccncc3)cc2C1=O | 5.57% (inactive)
C/C=C/c1ccc2c(c1)O[C@@H](CN(C)S(C)(=O)=O)[C@@H](C)CN([C@H](C)CO)S2(=O)=O | 3.09% (inactive)
C[C@@H]1CN([C@@H](C)CO)C(=O)Cc2cc(NC(=O)CCCCCC(=O)Nc3ccccc3N)ccc2O[C@H]1CN(C)Cc1ccc(Cl)c(Cl)c1 | -3.74% (inactive)
C[C@@H](NC(=O)C[C@H]1C=C[C@H](NC(=O)C2CCOCC2)[C@H](CO)O1)c1ccccc1 | 1.84% (inactive)
C[C@H](CO)N1C[C@H](C)[C@H](CN(C)Cc2cccc(C(=O)O)c2)Oc2ncc(-c3ccccc3F)cc2C1=O | -3.23% (inactive)
C[C@@H]1CN([C@@H](C)CO)S(=O)(=O)c2ccc(-c3cncnc3)cc2O[C@@H]1CN(C)C(=O)C1CC1 | -2.8% (inactive)
CN1CCC(=NNC(=O)c2ccc(N(Cc3ccc(Cl)cc3)S(C)(=O)=O)cc2)CC1 | -0.516% (inactive)
CC1(C)CC(=O)C=C(c2ccc(Cl)c(C(F)(F)F)c2)C1 | -0.352% (inactive)

SMILES | inhibition
CC(C)NC(=O)Nc1ccc2c(c1)C(=O)N([C@H](C)CO)C[C@H](C)[C@@H](CN(C)S(C)(=O)=O)OCCCC[C@@H](C)O2 | -1.93% (inactive)
CC(=O)CSc1nnc(CSc2ncccn2)n1C1CCCCC1 | 43.5% (active)
CCCN1C[C@H](C)[C@@H](OC)CN(C)C(=O)c2ccc(NC(=O)c3cnccn3)cc2OC[C@H]1C | -1.47% (inactive)
O=C(c1ccncc1)N1CC[C@@H]2[C@H]1c1cc(Br)ccc1N[C@@H]2CO | 104% (active)
O=C(C[C@@H]1C=C[C@@H](NC(=O)c2ccccn2)[C@@H](CO)O1)NCc1cc(F)cc(F)c1 | -2.07% (inactive)
O=C(c1cccnc1)N1CC[C@@H]2[C@@H](CO)Nc3ccc(-c4ccccc4)cc3[C@@H]21 | 18.1% (inactive)
Cc1nc2c(-c3ccc(F)cc3)c(C)nn2c(C)c1CCC(=O)NCc1ccco1 | -0.947% (inactive)
O=C(CSc1n[nH]c(-c2cccnc2)n1)Nc1ccnc2ccccc12 | 46% (active)
CN1C(=O)c2cc(NC(=O)c3cccc(F)c3)ccc2OC[C@H]2O[C@@H](CC(=O)NCc3ccccc3Cl)CC[C@@H]21 | 0.94% (inactive)
Cc1ccc(S(=O)(=O)Nc2cccc3c2O[C@@H](CN(C)S(=O)(=O)c2cccs2)[C@@H](C)CN([C@@H](C)CO)C3=O)cc1 | 1.64% (inactive)
O=C(C[C@@H]1C=C[C@@H](NC(=O)C2CC2)[C@H](CO)O1)NCCCN1CCOCC1 | -6.18% (inactive)
CC(=O)N1[C@H](C(=O)N(C)C)[C@@H](CO)[C@@H]2Cn3c(ccc(-c4ccccc4)c3=O)[C@@H]21 | -1.69% (inactive)
Cn1nccc1/C=N\NC(=O)c1ccc(Cl)cc1 | 69.1% (active)
CC(=O)N(C)C[C@@H]1Oc2ncc(C#Cc3ccccn3)cc2C(=O)N([C@@H](C)CO)C[C@@H]1C | -5.71% (inactive)
C[C@@H]1CN([C@@H](C)CO)C(=O)c2cccc(NC(=O)c3ccc(-c4nccs4)cc3)c2O[C@@H]1CN(C)S(=O)(=O)c1ccccc1 | -1.38% (inactive)
Cc1noc(C)c1S(=O)(=O)N(C)C[C@@H]1Oc2c(NS(=O)(=O)c3cn(C)cn3)cccc2C(=O)N([C@@H](C)CO)C[C@H]1C | -0.608% (inactive)
CN(C)CC(=O)Nc1ccc2c(c1)[C@@H]1C[C@H](CC(=O)NCC3CC3)O[C@@H](CO)[C@@H]1O2 | -1.45% (inactive)
COc1ccc(NC(=O)Nc2cccc3c2O[C@H](CN(C)S(=O)(=O)c2cn(C)cn2)[C@H](C)CN([C@@H](C)CO)C3=O)cc1 | 1.78% (inactive)
C[C@H](CO)N1C[C@H](C)[C@H](CN(C)C(=O)Nc2ccc(F)cc2)OCCCC[C@H](C)Oc2ccc(NC(=O)CCC(F)(F)F)cc2C1=O | -0.385% (inactive)
CCCN(C)C[C@@H]1OCc2cnnn2CCCC(=O)N([C@H](C)CO)C[C@@H]1C | -0.996% (inactive)
O=C(Nc1cccc(Cl)c1)N1C[C@@H]2[C@H](c3ccccc31)[C@H](CO)N2Cc1ccncc1 | -5.5% (inactive)
C=CCn1c(SCc2cc(C(=O)OC)c(C)o2)nnc1-c1ccncc1 | 5.32% (inactive)
C[C@@H]1CN([C@@H](C)CO)C(=O)c2cc(C#C[C@@H](C)O)cnc2O[C@H]1CN(C)CC1CCOCC1 | -0.205% (inactive)

SMILES | inhibition
Cc1ccc(Cc2c(C)nc3nc(SCC(=O)NCCN4CCOCC4)nn3c2C)cc1 | 53.9% (active)
C[C@@H]1CCCCO[C@H](CN(C)C)[C@@H](C)CN([C@H](C)CO)C(=O)c2cc(N(C)C)ccc2O1 | -0.059% (inactive)
CC(=O)c1ccc(N2CCN(C(=O)c3ccc4nc[nH]c4c3)CC2)cc1 | 57% (active)
Cc1nc(=O)c(-c2ccccc2)c(C)n1-c1ccc(Br)cc1 | 42.7% (active)
CN(C)C(=O)C[C@H]1C[C@H]2c3cc(NC(=O)Nc4ccc(C(F)(F)F)cc4)ccc3O[C@H]2[C@@H](CO)O1 | -0.072% (inactive)
C[C@H]1CN([C@@H](C)CO)S(=O)(=O)c2ccc(C#Cc3ccccc3)cc2O[C@H]1CN(C)S(=O)(=O)c1cn(C)cn1 | 0.612% (inactive)
C[C@@H]1CN([C@@H](C)CO)C(=O)c2cc(/C=C/c3ccccc3)cnc2O[C@@H]1CN(C)C(=O)CN(C)C | -0.866% (inactive)
C[C@H]1CCCCO[C@H](CN(C)C(=O)CCC(F)(F)F)[C@@H](C)CN([C@@H](C)CO)C(=O)c2cc(NC(=O)Cc3ccccc3)ccc2O1 | 1.33% (inactive)
CO[C@H]1CN(C)C(=O)c2ccc(NS(C)(=O)=O)cc2OC[C@@H](C)N(Cc2ccccc2)C[C@@H]1C | -2.35% (inactive)
C[C@@H]1CN([C@@H](C)CO)C(=O)c2cccc(NS(=O)(=O)c3ccc(F)cc3)c2O[C@H]1CN(C)S(=O)(=O)c1cccs1 | -1.23% (inactive)
CC1(C)CC(=O)C=C(c2ccc3ncccc3c2)C1 | 64.2% (active)
CCc1c(C)nc(N2CCN(Cc3ccccc3)CC2)[nH]c1=O | -0.075% (inactive)
C[C@@H]1CN([C@H](C)CO)C(=O)c2cc(NC(=O)Nc3ccc(F)cc3)ccc2O[C@@H]1CN(C)Cc1ccc(Cl)c(Cl)c1 | -0.852% (inactive)
C[C@H]1CN([C@@H](C)CO)C(=O)c2cc(Br)cnc2O[C@H]1CN(C)CC1CCCC1 | -0.484% (inactive)
O=C(CSc1n[nH]c(-c2cccnc2)n1)Nc1ccc(Cl)cc1 | 16.3% (inactive)
Cc1c(OC(C)C(=O)N[C@@H](Cc2ccccc2)C(=O)O)ccc2c3c(c(=O)oc12)CCCC3 (stereo partly drawn) | 0.433% (inactive)
O=C(Nc1cccc(F)c1)N1CCCCN2[C@H](CO)[C@H](c3ccc(C#CC4CC4)cc3)[C@@H]2C1 | 10.9% (inactive)
O=C(CN1CCOCC1)N1CCCCN2[C@H](CO)[C@H](c3ccc(Br)cc3)[C@H]2C1 | 4.49% (inactive)
O=c1oc2c(CN3CCCCC3)c(O)ccc2c2c1CCCCC2 | 16.6% (inactive)
C[C@H](CO)N1C[C@H](C)[C@@H](CN(C)C)Oc2ccc(NS(=O)(=O)c3cccs3)cc2C1=O | 2.81% (inactive)
O=C(NCC[C@@H]1CC[C@H](NS(=O)(=O)c2cccc(F)c2)[C@H](CO)O1)c1cnccn1 | 2.18% (inactive)
C[C@@H]1CCCCO[C@@H](CN(C)C(=O)Nc2ccc3c(c2)OCO3)[C@H](C)CN([C@H](C)CO)C(=O)c2cc(NC(=O)CCCN(C)C)ccc2O1 | 1.19% (inactive)
